# From PubChem
# Tgondii IFNg = blocks Toxoplasma gondii growth in the presence of IFN-gamma; Toxoplasma gondii growth in IFN-gamma-treated host cells; stronger effect = lower value; activity change, negative = inhibition, % (no concentration beside the values); 69,000 tested, 3.8% active; in the data active = activity change below about -70%, passing the limit was not always enough;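 note: host cells are HeLa cells infected with Toxoplasma gondii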
# An asterisk follows results filed as active; i = inactive; ! = not active in a repeat. Shown is part of a subset that was picked to be rich in hits.
SMILES,Tgondii IFNg
Cn1cnnc1Sc1ccc(CN2CCc3[nH]c4ccc(F)cc4c3C2)o1,14
c1ccc(C[C@H]2[C@H](OCC3CC3)CCN2Cc2cccnc2)cc1,9
CCOC(=O)N1CCC2(CC1)OC(=O)C(C)=C2C(=O)NCc1ccccc1F,58
Cc1ccc(CS(=O)(=O)N2CCc3c(CN4CCCC4)nn(C)c3C2)cc1,-34
Cc1cc2nc(C3CCN(CC(=O)N4CCCCC4)CC3)[nH]c2cc1C,19
CC(C)[C@H](CO)Nc1nc(Nc2cccc(Cl)c2)c2ncn(C(C)C)c2n1,-74*
CCCCc1nnc(NC(=O)C2CC(=O)N(CCc3c[nH]c4ccc(C)cc34)C2)s1 (stereo not given),-28
C[C@@H](NC(=O)C[C@H]1CC[C@@H]2[C@@H](COc3ccc(NS(=O)(=O)c4ccc(Cl)cc4)cc3C(=O)N2C)O1)c1ccccc1,-89*
COc1cccc(NC(=O)c2cncc(NS(=O)(=O)c3ccc(C)cc3C)c2)c1,18
CN(CCNc1ncnc2c1CCN(C(=O)C1CC1)C2)S(C)(=O)=O,7
CC1CCCCN1C(=O)c1ccnn1-c1ccc2ccc(-c3ccccc3)cn12 (stereo not given),-85*
O=c1[nH]c(NCCO)nc2sc3c(c12)CCCC3,9
CC(C)C(=O)Nc1ncnc2nc[nH]c12,-52
CN1C(=O)c2cc(NC(=O)c3cccc(F)c3)ccc2OC[C@@H]2O[C@H](CC(=O)NCc3ccccc3Cl)CC[C@H]21,-22
O=C1Cc2c([nH]c3ccc(Br)cc23)-c2ccccc2N1,3
CCN(C)C(=O)c1cnc(-c2noc3cc(NCc4ccccc4)ccc23)s1,27
COC(=O)CCN1CC(OCc2cccc(OC)c2)CN(C(=O)c2ccc(C)c(C)c2)CC1=O (stereo not given),-6
Cc1cccc(S(=O)(=O)N2C[C@H]3C[C@H](C(=O)NCC4CC4)[C@@H](C2)O3)c1,-2
Cc1ccc(C(NC(=O)C2(c3ccc(Cl)cc3)CCOCC2)c2cccnc2)cc1 (stereo not given),-16
CCOc1ccccc1NC(=O)c1nnn(Cc2nc(-c3cccc(OC)c3OC)oc2C)c1C,-79*
COc1ccc(C(=O)N(c2ccc(Cl)cc2)C2(C(=O)NCc3ccccc3)CCN(C(C)=O)CC2)cc1,69
CCOc1ccccc1-c1nc(Cn2ccn3nc(-c4ccc(OC)c(OC)c4)cc3c2=O)c(C)o1,101
Cc1nc2cc(C(=O)N3CCC(c4ccccc4)C3)ccc2n1C (stereo not given),54
O=C(Nc1ncn[nH]1)c1sc2ccccc2c1Cl,11
CC(=O)NC1=NN(C(C)=O)C(C)(c2ccccc2)S1 (stereo not given),-77*!
SMILES,Tgondii IFNg
CCOCC12CCCOC1CCN(Cc1cccs1)C2 (stereo not given),-32
O=S(=O)(c1ccccc1)N1CCc2c([nH]c3ccccc23)C1c1cc(F)ccc1F (stereo not given),-43
Cc1oc(-c2ccc(Cl)cc2)cc1C(=O)NCc1ccccc1,-8
Cc1cnn(Cc2nc(-c3ccc(NC(=O)c4ccccc4)cc3)oc2C)c1,-38
C[C@@H]1CN([C@@H](C)CO)C(=O)c2cccc(NC(=O)Nc3ccc(F)cc3)c2O[C@H]1CN(C)S(=O)(=O)c1ccc(Cl)cc1,-53
Cc1ccc(C(=O)N2CCN(S(=O)(=O)c3cn(C)nc3-c3ccncc3)CC2)cc1,1
Cc1cccc(-c2nc(Cn3nnc(-c4nc(-c5ccccc5C)no4)c3C)c(C)o2)c1,7
CCC(Cn1ccnc1)NC1CCN(c2ccccc2F)CC1 (stereo not given),0
CCNC(=O)c1sc2cc(C)ccc2c1Cl,79
O=C(c1ccn[nH]1)N1CCC2(CC(=O)N(c3ccccc3)C2)C1 (stereo not given),-11
COCCN(CCOC)C(=O)c1ccc2ccc(N3CCC(C)CC3)n2c1,-88*
COc1cccc2cc(-c3ccccc3)c(=O)oc12,229
C[C@@H](Cn1c(C(F)(F)F)cc2cccnc21)NS(=O)(=O)c1ccc(F)cc1,-9
O=C(Cn1c(=O)cc(-c2nc(C3CC3)no2)c2ccccc21)NCc1ccccc1Cl,-17
Cc1cc(C)n2nc(CC(=O)N3CCCC3c3nc4cc(C)c(C)cc4[nH]3)nc2n1 (stereo not given),33
C=CCNc1ncc(-c2cc(C)no2)c([C@H]2CCCO2)n1,-15
CCCCCCn1c(=O)c2c(ncn2C)n(C)c1=O,16
COc1ccc(/C=C/CN2CCN(c3nccnc3C)CC2)cc1,-9
Cc1cccc(C)c1-n1nnnc1-c1cnccc1C(F)(F)F,26
Cn1ncc2c3ccccc3n(CC(=O)N3CCN(c4ccccn4)CC3)c2c1=O,136
COc1ccccc1C(=O)C1C(=O)NC23CCN(C)CC2C1c1cc(Cl)ccc1O3 (stereo not given),-87*
COc1cccc(-n2cnc3ccccc32)n1,-90*
Cc1oc(-c2ccc(NC(=O)CC(C)(C)C)cc2)nc1Cn1cccn1,40
Nc1ccc(N2CCCC2)c(C(=O)N2CCCC2)c1,169
Cn1c2ccccc2c2n[nH]c(=O)nc21,-105*
SMILES,Tgondii IFNg
CC(=O)Nc1cccc(-c2ccccc2-c2nnc(C)s2)c1,-23
N#Cc1ccc(-c2ccc(C3[C@@H]4CN(C(=O)C5CCCCC5)C[C@H]3N4)cc2)cc1 (stereo not given in full),-46
Cc1cccc(-c2nc(C)c(CCNS(=O)(=O)c3cc(F)ccc3F)s2)c1,352
Cc1cccc(C)c1NC(=O)C(=O)NCCc1csc(-c2ccc(F)cc2)n1,-78*
Cc1c(F)cccc1NC(=O)CN1CCC(Cc2noc(C3CC3)n2)CC1,-20
Cc1c(C(=O)NC(C)(C)CN2CCOCC2)sc2ncn(C)c(=O)c12,-5
COc1ccc(-c2nc(CNS(=O)(=O)c3ccc(OC)cc3)c(C)o2)cc1,0
Cc1nc(-c2ccc(F)cc2)sc1CCNC(=O)C(=O)Nc1ccc(C(N)=O)cc1,52
C=CCNC(=O)C1(Cc2cccc(-c3cncnc3)c2)CCN(C(=O)c2cnccn2)CC1,-93*
Cc1cccc(C(=O)N2CCC(c3ccccc3C(=O)O)C2)c1C (stereo not given),2
Cc1c[nH]c(CN2CCCC(CCc3ccccc3F)C2)c(C)c1=O (stereo not given),-89*
CCOC(=O)C(C)NC(=O)c1nc(-c2ccc(C)cc2)n2c1CCCCC2 (stereo not given),-106*
O=C(NCCc1csc(-c2ccc(C(F)(F)F)cc2)n1)C(=O)Nc1ccc2c(c1)OCO2,72
CCOc1ncnc2c1CCN(C1CCOCC1)CC2,-29
Cc1ccccc1-n1nc(C)c(CN(Cc2ccccn2)Cc2ccco2)c1C,-27
COC(=O)c1ccccc1NS(=O)(=O)c1cc2c3c(c1)CCN3C(=O)CC2,117
Cn1cnc2cc(C(=O)Nc3ccc4c(c3)nc(C(F)(F)F)n4C)ccc21,-27
c1ccc(-c2nc[nH]c2-c2cccn2-c2ncccn2)cc1,0
O=C(CCc1ccc(-c2ccc(Cl)cc2)[nH]1)N1CCOC(C(F)(F)F)C1 (stereo not given),-4
O=C(CCCCCN1C(=O)c2cccc3cccc(c23)C1=O)NO,-84*
CCc1ccc(NC(=O)Cn2c(=O)cc(-c3nc(C(C)C)no3)c3ccccc32)cc1,-12
CCOC(=O)N1c2ccc(C(C)C)cc2C=CC1C#N (stereo not given),204
Cn1nc(C(=O)Nc2ccc(N3CCCCC3)c(C(F)(F)F)c2)ccc1=O,-54
COc1ccc(-c2c(N)n[nH]c2C)cc1OC,-14
O=C(NCCc1csc(-c2ccc(Cl)cc2)n1)c1cccc(F)c1,-50
